# Measured values: ChEMBL document CHEMBL3988442, “University of Dundee, Small-Polar-MMV Screening Library” (2021)
# The whole screen tested about 66,000 compounds, of which about 960 (1.5%) showed an effect of 50% or more. The sample as a whole holds a higher share of strong results than the screen did.
# Tested on: Trypanosoma brucei
# Test: Trypanosoma brucei 72 hour study
# Format: functional, organism-based
# Design: scale not given: in the data most compounds retested in dose-response had high values
compound,measurement,setting,value
CN(CCOc1ccc(Cl)cc1)Cc1ccc(S(=O)(=O)N(C)C)o1,Percent Effect,"30 µM, 30.03 µM",-22.42%
Cn1nc(-c2ccc(Cl)cc2)c(Br)c1C(=O)O,Percent Effect,"30 µM, 30.03 µM",-21.18%
Cc1cccc(CN2C(=O)CCC23CCN(C(=O)N2CCCC2)CC3)n1.O=C(O)C(F)(F)F,Percent Effect,"30.3 µM, […]",-18.36%
Cc1cc(NCc2ccc(O)cc2)n2nc(C)cc2n1,Percent Effect,"30 µM, 30.03 µM",9.404%
Cc1cc(NCc2cccnc2)n2nc(C)cc2n1,Percent Effect,"30 µM, 30.03 µM",51.67%
Cc1cc(NCc2ccc(CO)cc2)n2nc(C)cc2n1,Percent Effect,"30 µM, 30.03 µM",21.61%
COCCN1CCc2ncnc(-c3ccccc3)c2CC1.O=C(O)C(F)(F)F,Percent Effect,"30.3 µM, […]",-87.22%
NC(=O)c1cccc(OCC(=O)NS(=O)(=O)c2ccc3c(c2)CCC3)c1,Percent Effect,"30.3 µM, […]",-4.37%
CN(Cc1ccsc1)C(=O)Nc1cccnc1N1CCCC1,Percent Effect,"30 µM, 30.03 µM",-52.54%
CN(Cc1ccco1)C(=O)Nc1cccnc1N1CCCC1,Percent Effect,"30.3 µM, […]",18.63%
CCc1ncc(CN(C)C(=O)Nc2cccnc2N2CCCC2)s1,Percent Effect,"30 µM, 30.03 µM",50.09%
O=C(O)C(F)(F)F.O=C(c1cc[nH]n1)N1CCC2(CC1)CC(Oc1cccnc1)CO2 (stereo not drawn),Percent Effect,"30 µM, 30.03 µM",-3.949%
COc1ccc(Cl)cc1NCC(=O)NCc1cccnc1OC,Percent Effect,"30.3 µM, […]",74.82%
same,Percent Effect,"10 mM, 10 mM as filed; unlikely as a test dose",-40.14%
COc1cc(CNC(=O)CNc2cc(Cl)ccc2OC)ccn1,Percent Effect,"30 µM, 30.03 µM",-27.18%
COc1ccc(Cl)cc1NCC(=O)NCCNc1ncccn1,Percent Effect,"30.3 µM, […]",-3.8%
same,Percent Effect,"10 mM, 10 mM as filed; unlikely as a test dose",-45.51%
CS(=O)(=O)NCc1nnc2n1CCN(Cc1cccs1)CC2.O=C(O)C(F)(F)F,Percent Effect,"30.3 µM, […]",-150.1%
Cc1ccc(N2CCC3(CC2)COCCN(c2nccs2)C3)nn1.O=C(O)C(F)(F)F.O=C(O)C(F)(F)F,Percent Effect,"30 µM, 30.03 µM",-12.93%
Cc1ccc(C(=O)N2CCC3(CC2)COC(COc2cccnc2)C3)o1.O=C(O)C(F)(F)F (stereo not drawn),Percent Effect,"30 µM, 30.03 µM",51.84%
CCOCC1CC2(CCN(C(=O)c3ccccn3)CC2)CO1.O=C(O)C(F)(F)F (stereo not drawn),Percent Effect,"30.3 µM, […]",13.92%
Cc1ccc(C(=O)N2CCC3(CC2)COC(COc2ccccn2)C3)o1.O=C(O)C(F)(F)F (stereo not drawn),Percent Effect,"30.3 µM, […]",15.32%
O=C(c1ccccn1)N1CCC2(CC1)COC(COc1cccnc1)C2 (stereo not drawn),Percent Effect,"30 µM, 30.03 µM",52.19%
CCS(=O)(=O)N1CCC2(CC1)COC(COc1cccnc1)C2.O=C(O)C(F)(F)F (stereo not drawn),Percent Effect,"30.3 µM, […]",1.349%
O=C(O)C(F)(F)F.O=C(c1ccccn1)N1CCC2(CC1)COC(COCC1CC1)C2 (stereo not drawn),Percent Effect,"30 µM, 30.03 µM",39.74%
O=C(O)C(F)(F)F.O=C([C@H]1CCCO1)N1CCCC2(COCCN(c3ccccc3)C2)C1 (stereo partly drawn),Percent Effect,"30.3 µM, […]",-14.49%
c1ccc(C(CC2CN(Cc3c[nH]cn3)CCO2)c2ccccc2)cc1 (stereo not drawn),Percent Effect,"30.3 µM, […]",18.17%
CC(=O)N1C[C@@H](c2ccsc2)[C@@H]2CN(Cc3ccccc3C)CC[C@@H]21,Percent Effect,"30.3 µM, […]",-10.13%
CC(=O)N1CCCn2nc(CNS(=O)(=O)N3CCCCCC3)cc2C1,Percent Effect,"30 µM, 30.03 µM",-5.109%
COC(=O)NCc1cc2n(n1)CCCN(C(C)=O)C2,Percent Effect,"30 µM, 30.03 µM",54.27%
CC(=O)N1CCCn2nc(CNC(=O)N3CCCCC3)cc2C1,Percent Effect,"30 µM, 30.03 µM",-45.6%
O=C(c1cccs1)N1CCC2(C1)c1ccccc1S(=O)(=O)N2CC1CC1 (stereo not drawn),Percent Effect,"30 µM, 30.03 µM",16.77%
CCCC(=O)NC(Cc1ccc(C)cc1)c1ccccn1 (stereo not drawn),Percent Effect,"30 µM, 30.03 µM",-30.99%
CSCC(=O)NC(Cc1ccc(C)cc1)c1ccccn1 (stereo not drawn),Percent Effect,"30 µM, 30.03 µM",-45.46%
Cc1ccc(CC(NC(=O)CN(C)C2CC2)c2ccccn2)cc1 (stereo not drawn),Percent Effect,"30 µM, 30.03 µM",99.62%
O=C(O)C(F)(F)F.c1csc(CN2C[C@H](OCC3CC3)[C@H]3COC[C@H]32)n1,Percent Effect,"30.3 µM, […]",-56.8%
Cc1cc(C)n(C2CN(CC(O)c3cc(F)ccc3F)C2)n1 (stereo not drawn),Percent Effect,"30.3 µM, […]",7.425%
same,Percent Effect,"10 mM, 10 mM as filed; unlikely as a test dose",-39.98%
CCN1C(=O)CCC12CCCN(Cc1ccc(F)cc1)CC2.O=C(O)C(F)(F)F (stereo not drawn),Percent Effect,"30.3 µM, […]",-27.1%
C[C@H]1CN(C(=O)N(C)C)C[C@@]12CCN(c1ccsc1)C2=O,Percent Effect,"30.3 µM, […]",-235.1%
C[C@@H]1CN(C(=O)c2ccsc2)C[C@]12CCN(c1ccsc1)C2=O,Percent Effect,"30 µM, 30.03 µM",49.54%
C[C@@H]1CN(C(=O)NC2CC2)C[C@]12CCN(c1ccsc1)C2=O,Percent Effect,"30 µM, 30.03 µM",50.13%
Cc1ccnn1CCC(=O)N1CCCC1c1cc2cccnc2[nH]1.Cl (stereo not drawn),Percent Effect,"30.3 µM, […]",-12.68%
Cc1cccc(CN2C[C@@H]3COC[C@]3(CNC(=O)c3ccno3)C2)n1.O=C(O)C(F)(F)F.O=C(O)C(F)(F)F,Percent Effect,"30 µM, 30.03 µM",26.49%
Cc1nc(N2CCCCC2)ncc1-c1cc(O)nc(N2CCCCC2)n1,Percent Effect,"30.3 µM, […]",-25.73%
Cc1nc(N2CCCC2)ncc1-c1cc(O)nc(N2CCCCC2)n1,Percent Effect,"30.3 µM, […]",-25.67%
Cc1nc(N2CCCC2)ncc1-c1cc(O)nc(N2CCCC2)n1,Percent Effect,"30 µM, 30.03 µM",64.4%
CCOCC1CN(S(=O)(=O)N(C)C)Cc2cnn(CC)c21.O=C(O)C(F)(F)F (stereo not drawn),Percent Effect,"30 µM, 30.03 µM",-21.09%
CCOCC1CN(C(=O)c2cccn2C)Cc2cnn(CC3CC3)c21.O=C(O)C(F)(F)F (stereo not drawn),Percent Effect,"30 µM, 30.03 µM",19.58%
CCOCC1CN(S(=O)(=O)N(C)C)Cc2cnn(C)c21.O=C(O)C(F)(F)F (stereo not drawn),Percent Effect,"30 µM, 30.03 µM",56.34%
CCOCC1CN(S(=O)(=O)N(C)C)Cc2cnn(CC3CC3)c21.O=C(O)C(F)(F)F (stereo not drawn),Percent Effect,"30 µM, 30.03 µM",-18.48%
CCOCC1CN(C(=O)c2cnccn2)Cc2cnn(CC3CC3)c21.O=C(O)C(F)(F)F (stereo not drawn),Percent Effect,"30 µM, 30.03 µM",61.22%
CCOCC1CN(C(=O)c2cscn2)Cc2cnn(CC3CC3)c21 (stereo not drawn),Percent Effect,"30 µM, 30.03 µM",-19.67%
O=C(CC1CC1)N1CCN(Cc2cccnc2)c2ncccc2C1.O=C(O)C(F)(F)F.O=C(O)C(F)(F)F,Percent Effect,"30.3 µM, […]",-18.28%
C1CCC(CN2Cc3nnn(CC4CC4)c3C(COCC3CC3)C2)C1.O=C(O)C(F)(F)F (stereo not drawn),Percent Effect,"30.3 µM, […]",-7.314%
CCCS(=O)(=O)N1C[C@H]2C[C@H](C(=O)N3CCN(C)CC3)[C@@H](C1)O2.O=C(O)C(F)(F)F,Percent Effect,"30.3 µM, […]",2.556%
Cn1ccc(C(=O)NC2CCC23CCN(Cc2cnn(C)c2)CC3)c1.O=C(O)C(F)(F)F (stereo not drawn),Percent Effect,"30 µM, 30.03 µM",-26.08%
O=C(Nc1cccnc1)N(Cc1ccccc1)C1CC1,Percent Effect,"30 µM, 30.03 µM",60.16%
CC(C)CN(C(=O)Nc1cccnc1)C1CC1,Percent Effect,"30 µM, 30.03 µM",-2.145%
O=C(c1cccnc1)N(Cc1ccncc1)C1CC1,Percent Effect,"30 µM, 30.03 µM",-21.55%
Fc1ccc(CNC2CCN(CCc3ccncc3)CC2)cc1F,Percent Effect,"30 µM, 30.03 µM",6.927%
COc1ccc(CNC2CCN(CCc3ccncc3)CC2)cc1O,Percent Effect,"30 µM, 30.03 µM",21.52%
Cc1ccc(CNC2CCN(CCc3ccncc3)CC2)cc1C,Percent Effect,"30 µM, 30.03 µM",51.93%
